{"source": "PubChem BioAssay AID720518", "about": "(National Center for Advancing Translational Sciences (NCATS), 2013)", "note": "Results filed as inconclusive are left out. Entries that show only a call come without a potency. Active and inactive are the calls of the source. The call rests on the fitted dose curve. Potency means the concentration at half of the fitted maximal effect."}
{"assay": "qHTS for Inhibitors of Cell Surface uPA Generation: Wild-type Protective Antigen (WT-PrAg) Counterscreen for Cherry-picked Compounds", "conditions": "cells, WT protective antigen toxicity counterscreen; series mostly up to 115 µM"}
{"smiles": "C=C(C(=O)O)C1CCC2(C)CCCC(C)(O)C2C1", "note": "(stereo not given)", "Potency": "inactive"}
{"smiles": "CCOc1ccc(NS(=O)(=O)c2coc(C(N)=O)c2)cc1", "Potency": "inactive"}
{"smiles": "COc1ccc(CC(=O)OCC(=O)NNC(=O)c2ccccc2)cc1", "Potency": "inactive"}
{"smiles": "Cc1cnc(CNC(=O)C2CCC(=O)N(CCc3cccc(F)c3)C2)[nH]1", "note": "(stereo not given)", "Potency": "inactive"}
{"smiles": "O=C(c1cc(COc2ccc(F)cc2Cl)on1)N1CCCCCC1", "Potency": "inactive"}
{"smiles": "COc1ccccc1C(=O)Nc1cccc(C(=O)c2ccccc2)c1", "Potency": "inactive"}
{"smiles": "COc1ccc(S(=O)(=O)c2c(O)c3ccc(C(=O)Nc4ccccc4)cc3[nH]c2=O)cc1", "Potency": "inactive"}
{"smiles": "Cc1cc(C)c(S(=O)(=O)N2CCCOC2CNC(=O)C(=O)NCc2cccs2)c(C)c1", "note": "(stereo not given)", "Potency": "inactive"}
{"smiles": "CC1CC(C)(C)Nc2ccc(N=O)cc21", "note": "(stereo not given)", "Potency": "inactive"}
{"smiles": "CCCOc1ccc(CC2CCC(=O)NC2=O)cc1", "note": "(stereo not given)", "Potency": "inactive"}
{"smiles": "O=C1C=CC(O)(c2cc(=O)c3c(O)cc(O)cc3o2)C=C1", "Potency": "16.5 µM (active)"}
{"smiles": "C[N+](C)(C)CCOC(=O)CBr", "Potency": "inactive"}
{"smiles": "Cc1cc(C)nc(N2N=C(C(F)(F)F)CC2=O)n1", "Potency": "inactive"}
{"smiles": "COc1ccccc1CCNC(=O)C(=O)NCC1OCCN1S(=O)(=O)c1ccc(OC)c(OC)c1", "note": "(stereo not given)", "Potency": "inactive"}
{"smiles": "O=C(CCc1ccccc1)NNC(=O)c1cccc(F)c1", "Potency": "inactive"}
{"smiles": "C/C(=N\\NC(=S)NC(C)C)c1ccc(Cl)s1", "Potency": "inactive"}
{"smiles": "Cc1cnc(C(=O)OCC(=O)Nc2ccc3c(c2)OCCO3)cn1", "Potency": "inactive"}
{"smiles": "COc1cc(CN2CCNC(=O)C2CC(=O)NCCCC2CCCC2)cc(OC)c1", "note": "(stereo not given)", "Potency": "inactive"}
{"smiles": "C[n+]1c2cc(N)ccc2cc2ccc(N)cc21", "Potency": "inactive"}
{"smiles": "CC(Sc1nnc2ccccn12)C(=O)NCc1ccc2c(c1)OCO2", "note": "(stereo not given)", "Potency": "inactive"}
{"smiles": "Cc1c(NC(=O)C(C)OC(=O)CCC2CCCC2)c(=O)n(-c2ccccc2)n1C", "note": "(stereo not given)", "Potency": "inactive"}
{"smiles": "Cc1cccc(NC(=O)C2CCCN(S(=O)(=O)c3cccc4cccnc34)C2)c1", "note": "(stereo not given)", "Potency": "inactive"}
{"smiles": "COc1cc(/C=N/NC(=O)c2ccncc2)ccc1O", "Potency": "inactive"}
{"smiles": "Cc1ccc(NC(=O)c2ccc(=O)[nH]n2)cc1S(=O)(=O)Nc1ccccc1Cl", "Potency": "inactive"}
{"smiles": "O=C(c1cc([N+](=O)[O-])cc([N+](=O)[O-])c1)N(c1ccccn1)c1ccccn1", "Potency": "inactive"}
{"smiles": "COc1ccc(S(=O)(=O)N2CCN(Cc3ccccc3)CC2)c(C)c1", "Potency": "inactive"}
{"smiles": "NC(=O)CC(NC(=O)Cc1cccc2ccccc12)c1ccc(N2CCN(c3ccc(F)cc3)CC2)c([N+](=O)[O-])c1", "note": "(stereo not given)", "Potency": "inactive"}
{"smiles": "O=C(NC(=O)c1ccccc1)Nc1cccc(S(=O)(=O)N2CCCCC2)c1", "Potency": "inactive"}
{"smiles": "Cc1nn2c(=O)cc(CSc3nc4ccccc4[nH]3)nc2s1", "Potency": "inactive"}
{"smiles": "CC1(C)CC(=O)C=C(c2ccc3ccccc3c2)C1", "Potency": "inactive"}
{"smiles": "C/C=C/C(=O)Nc1cccc(C2=NOC3(C2)C[C@@H](C(N)=O)N(C(=O)c2cc([N+](=O)[O-])cc([N+](=O)[O-])c2C)C3)c1", "note": "(stereo not given in full)", "Potency": "inactive"}
{"smiles": "CC1(C)S[C@@H]2[C@H](NC(=O)C(C(=O)O)c3ccccc3)C(=O)N2[C@H]1C(=O)O", "note": "(stereo not given in full)", "Potency": "inactive"}
{"smiles": "N#CCCN(C(=O)COC(=O)c1ccc2c(c1)NC(=O)CS2)c1ccc2c(c1)OCCO2", "Potency": "inactive"}
{"smiles": "CCOc1cc(C(=O)OCC(=O)c2cc(C)n(CC3CCCO3)c2C)ccc1OCC(=O)N1CCOCC1", "note": "(stereo not given)", "Potency": "inactive"}
{"smiles": "CC(C(=O)Nc1nccs1)c1ccc([N+](=O)[O-])cc1", "note": "(stereo not given)", "Potency": "inactive"}
{"smiles": "Cc1ccccc1C(=O)NCC(=O)Nc1ccc(C)c(S(=O)(=O)N2CCCCCC2)c1", "Potency": "inactive"}
{"smiles": "CN(C(=O)c1ccccc1C(=O)OCC(=O)NCc1ccccc1)C1CCCCC1", "Potency": "inactive"}
{"smiles": "CC(=O)COc1ccc2c(-c3cccc([N+](=O)[O-])c3)cc(=O)oc2c1", "Potency": "inactive"}
{"smiles": "COCC(=O)N1Cc2ccccc2-n2nncc2C1", "Potency": "inactive"}
{"smiles": "CCCN1CCN(C(=O)CCCn2c(C)c3cnn(-c4ccccc4)c(=O)c3c2C)CC1", "Potency": "inactive"}
